Molecules are shown by their SMILES. The campaign covered roughly 350,000 compounds. About 1,900 (0.54%) were called active.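 Rule for the calls: active = mean inhibition across replicates at least about 35%, with every replicate also reaching that limit (limit read from the data); inconclusive = only one of the two criteria met; inactive = neither criterion met.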 This excerpt belongs to a sample that is enriched for actives.

One may read the inhibition as the drop in the measured response relative to a control, in per cent.

Sequence of Caspase-6 (Homo sapiens) (P55212 24-179 limits assumed): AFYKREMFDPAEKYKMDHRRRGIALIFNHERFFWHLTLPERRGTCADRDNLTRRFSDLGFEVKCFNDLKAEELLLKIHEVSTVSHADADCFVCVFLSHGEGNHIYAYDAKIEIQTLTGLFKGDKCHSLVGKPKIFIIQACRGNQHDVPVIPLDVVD
Sequence of Caspase-6 (Homo sapiens) (P55212 194-293 limits assumed): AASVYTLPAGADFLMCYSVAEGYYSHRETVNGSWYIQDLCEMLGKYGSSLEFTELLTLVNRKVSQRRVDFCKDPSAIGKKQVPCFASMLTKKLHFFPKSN

The test addresses Caspase-6 (Homo sapiens) (UniProt P55212). Kind of test: inhibition of CASP6 peptide cleavage – biochemical, VEID-R110 fluorescence, single point, set 2, primary screen (AID 686996).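 Note: 0% = median of neutral control wells and 100% = no fluorescence left.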 As to conditions: purified caspase-6, Z-VEID-R110 cleavage fluorescence; at 12.5 µM; active compounds read high.
With `CC(C)NC(=O)N(C)C[C@H]1Oc2ccc(NS(C)(=O)=O)cc2CC(=O)N([C@@H](C)CO)C[C@H]1C`, the inhibition is -2.92% (inactive).
The figure for `Cc1ccc(S(=O)(=O)/N=C2\C=C(NS(=O)(=O)c3ccc(C)cc3)C(=O)c3ccccc32)cc1` is 62.8% (active).
The figure for `CCOc1ccc(C(=O)NCC(=O)N2CCCCCCC2)cc1OCC` is -0.226% (inactive); for `Cc1noc(C)c1NC(=O)Nc1ccc2c(c1)C(=O)N([C@H](C)CO)C[C@@H](C)[C@@H](CN(C)Cc1ccccc1)O2` it is -0.453% (inactive).
Regarding `CC(C)c1ccc(C=NNc2ccc([N+](=O)[O-])cn2)cc1`, the inhibition was -4.08% (inactive).
Regarding `C[C@H](CO)N1C[C@H](C)[C@H](CN(C)Cc2ccncc2)Oc2ccc(N(C)C)cc2C1=O`, the inhibition was 2.63% (inactive).
The figure for `Cc1ccc(S(=O)(=O)N/N=C(\c2ccccc2)C2CC2)cc1` is 8.02% (inactive); for `COc1ccc(NC(=O)N(C)C[C@H]2OCCCC[C@H](C)Oc3ccc(NS(C)(=O)=O)cc3C(=O)N([C@H](C)CO)C[C@@H]2C)cc1` it is -0.91% (inactive); for `COc1ccc(NS(=O)(=O)c2ccc(Oc3c(C#N)cccc3C#N)cc2)cc1` it is -1.42% (inactive).
The figure for `COc1cc(NC(=O)COC(=O)c2ccc([N+](=O)[O-])s2)cc(OC)c1OC` is 87.1% (active); for `N#C[C@H]1[C@@H](c2ccc(C3=CCCCC3)cc2)[C@@H](CO)N1C(=O)Cc1ccncc1` it is 0.643% (inactive); for `C[C@@H]1CN([C@@H](C)CO)C(=O)c2cc(NC(=O)Nc3ccc4c(c3)OCO4)ccc2O[C@@H](C)CCCCO[C@@H]1CN(C)S(=O)(=O)c1cccs1` it is -0.287% (inactive).
The figure for `CS(=O)(=O)c1ccc2c(c1)SC1=NC(=O)/C(=C/c3ccco3)C(=N)N12` is 56.4% (active).
In the case of `COc1ccc2c3c([nH]c2c1)[C@@H](CO)N(S(C)(=O)=O)CC31CN(CC2CC2)C1`, the inhibition was 0.799% (inactive).
Regarding `COc1ccc2c3c(n(C)c2c1)[C@@H](CO)N(C)CC31CN(CC2CC2)C1`, the inhibition is -5.67% (inactive).
The figure for `O=C(Nc1ccncc1)c1ccc([N+](=O)[O-])cc1Cl` is -0.931% (inactive).
As to `CO[C@H]1CN(C)C(=O)c2ccc(NC(=O)C3CC3)cc2OC[C@@H](C)N(Cc2ccc(F)cc2)C[C@@H]1C`, the inhibition is 3.32% (inactive).
Consider `C[C@@H]1CCCCO[C@H](CN(C)C(=O)Cc2ccccc2)[C@H](C)CN([C@H](C)CO)C(=O)c2cc(NS(=O)(=O)c3cn(C)cn3)ccc2O1`, for which the inhibition is -3.5% (inactive).
The figure for `Cc1ccc(-c2nn(-c3ccccc3)cc2/C=C2\SC(=S)N(CCCCCC(=O)O)C2=O)o1` is 49.9% (active); for `Cc1cc(/C=C2/SC(=O)N(CC(=O)N3CCCC3)C2=O)c(C)n1C` it is 1.51% (inactive).
The figure for `CCNC(=O)C[C@@H]1CC[C@H]2[C@@H](COc3ccc(NC(=O)NC(C)C)cc3C(=O)N2C)O1` is 0.619% (inactive); for `C[C@H](CO)N1C[C@H](C)[C@@H](CN(C)Cc2cccc(F)c2)Oc2cc(C#CC3CC3)ccc2S1(=O)=O` it is 0.411% (inactive).
In the case of `CN(C)C(=O)c1ccc(-c2ccccc2[C@@H]2[C@@H](C#N)N(C(=O)C3CCCC3)[C@H]2CO)cc1`, the inhibition was 2.13% (inactive).
The figure for `COCC(=O)N1CC(=O)N2[C@H](CO)[C@@H](c3ccc(C#CC4CCCC4)cc3)[C@H]2C1` is -0.852% (inactive); for `O=C(Nc1cccc(F)c1)c1cc(-c2ccco2)nc2ccccc12` it is -7.91% (inactive).
The figure for `C[C@@H]1CCCCO[C@H](CN(C)S(=O)(=O)c2cccs2)[C@@H](C)CN([C@@H](C)CO)C(=O)c2cc(NC(=O)Nc3ccc4c(c3)OCO4)ccc2O1` is 0.247% (inactive).
The figure for `Cc1cc(/C=C2\SC(=O)N(C)C2=O)c(C)n1-c1cccc(C(=O)O)c1` is 39.2% (active); for `CCCN1[C@H](C(=O)N2CCCCC2)[C@@H](CO)[C@@H]2Cn3c(ccc(-c4ccccc4F)c3=O)[C@@H]21` it is 1.71% (inactive); for `CC(=O)N(C1=C(Cl)C(=O)c2ccccc2C1=O)c1ccc(C(=O)O)cc1` it is 91% (active).
With `C[C@@H]1CN([C@H](C)CO)C(=O)c2c(c3ccccc3n2C)-c2ccccc2CO[C@H]1CN(C)S(=O)(=O)c1ccccc1F`, the inhibition is -0.557% (inactive).
Consider `C[C@H]1CN([C@@H](C)CO)S(=O)(=O)c2ccc(-c3cccc(C#N)c3)cc2O[C@H]1CN(C)C(=O)c1ccccc1`, for which the inhibition is 5.87% (inactive).
The figure for `CN(C)C(=O)c1ccc(-c2ccccc2[C@H]2[C@@H](CO)N(C(=O)C3CCCCC3)[C@H]2C#N)cc1` is -0.604% (inactive); for `O=C(COC(=O)c1ccccc1O)NCc1ccco1` it is 38.4% (active); for `N#CC1=C(N)Oc2cc(N)ccc2C1c1ccccc1` (stereo not given) it is 37% (active).
As for `Cc1noc(C)c1NC(=O)N(C)C[C@@H]1Oc2ccc(NS(C)(=O)=O)cc2C(=O)N([C@@H](C)CO)C[C@@H]1C`, the inhibition was 3.77% (inactive).
As to `O=C1C[C@@](C(=O)NCC(F)(F)F)(c2ccc([N+](=O)[O-])cc2)[C@@H](c2ccc(CO)cc2I)N1C1CCCCC1`, the inhibition is 2.45% (inactive).
Consider `O=C(C1CCCCC1)N1CC(=O)N2[C@H](CO)[C@@H](c3ccc(C#Cc4cccc(F)c4)cc3)[C@@H]2C1`, for which the inhibition was -1.89% (inactive).
With `CC(=O)N1[C@@H](CO)[C@@H](c2ccc(C3=CCCC3)cc2)C12CN(C(=O)C1CC1)C2`, the inhibition is 0.171% (inactive).
The figure for `CCN(CC)CCCC(C)n1c2nc(=O)[nH]c(=O)c-2nc2cc(Cl)ccc21` (stereo not given) is 81.9% (active).
The figure for `CC(C)c1nc(SCC(=O)Nc2cccc(C(=O)O)c2)c2c3c(sc2n1)CCCC3` is 9.4% (inactive); for `COc1ccc(-c2cc(=O)oc3cc(OCC(=O)N[C@@H](Cc4c[nH]c5ccccc45)C(=O)O)ccc23)cc1` it is 5.8% (inactive).
As for `COc1ccccc1-c1cccc(-c2nc(C(=O)N3CCN(C)CC3)cc3c2[C@H](CCO)N([S@@](=O)C(C)(C)C)C3)c1`, the inhibition was -1.46% (inactive).
On to `COCCNC(=O)Nc1ccc2nc(-c3ccco3)c(-c3ccco3)nc2c1`, for which the inhibition is 79.9% (active).
The figure for `COc1cccc(NC(=O)Nc2ccc3c(c2)C(=O)N(C)[C@@H]2CC[C@@H](CC(=O)NCCc4ccccc4)O[C@H]2CO3)c1` is 1.41% (inactive).
The figure for `C[C@H]1CN([C@@H](C)CO)C(=O)Cc2cc(NS(=O)(=O)c3ccccc3)ccc2O[C@H]1CN(C)Cc1ccc(C(=O)Nc2ccccc2N)cc1` is -0.988% (inactive); for `Cc1cc(C)c2nc(-c3ccco3)cc(C(=O)O)c2c1` it is 42.1% (active); for `O=S(=O)(c1ccccc1)N1CC[C@@H]2[C@@H](CO)Nc3ccc(-c4ccccc4F)cc3[C@@H]21` it is -0.847% (inactive).
`COc1ccc(-c2cc(C(=O)NC(Cc3c[nH]c4ccccc34)C(=O)O)c(C)o2)cc1OC` (stereo not given): the inhibition is 50.7% (active).
The figure for `COc1cccc(/C=C2\SC(=S)N(CCCC(=O)N3CCOCC3)C2=O)c1` is -1.77% (inactive); for `Cc1c(C(=O)Nc2ccccc2)sc2nc3n(c(=O)c12)CCCCC3` it is 14.7% (inactive); for `Cc1ccc(NC(=O)OCCNC(=O)c2ccncc2)cc1` it is 2.78% (inactive).
The figure for `CC(C)(C)[S@@](=O)N1Cc2cc(C(=O)O)nc(-c3cccc(-c4cccc(F)c4)c3)c2[C@H]1CCO` is -2.52% (inactive); for `O=C(O)c1cc(S(=O)(=O)Nc2ccc3cn[nH]c3c2)ccc1Br` it is 43.4% (active).
The figure for `CC(C(=O)Nc1ccc(O)c(C(=O)O)c1)N1C(=O)/C(=C/c2cccs2)SC1=S` (stereo not given) is 27.5% (inactive).
As to `N#Cc1c(C(F)(F)F)cc(-c2ccc(Cl)cc2)nc1SCC(=O)O`, the inhibition is -2.92% (inactive).
Turning to `CC(C)(C)[S@](=O)N1Cc2cc(C(=O)N3CCCCC3)nc(-c3cccc(-c4ccccc4F)c3)c2[C@@H]1CCO`, the inhibition was -3.88% (inactive).
Regarding `O=C(NNC(=O)c1ccccc1O)c1ccccc1O`, the inhibition was 73.9% (active).
With `O=C(N[C@@H]1CC[C@@H](CC(=O)N2CCc3ccccc3C2)O[C@H]1CO)C1CC1`, the inhibition was -3.42% (inactive).
The figure for `CC(C)NC(=O)N(C)C[C@@H]1Oc2ccc(NS(=O)(=O)c3cn(C)cn3)cc2C(=O)N([C@@H](C)CO)C[C@@H]1C` is 0.64% (inactive).
As for `CCOc1ccc(CCN2C(=O)c3cccnc3C2=O)cc1OCC`, the inhibition was 3.27% (inactive).
The figure for `COc1ccc(NC(=O)N[C@H]2CC[C@@H](CCNS(=O)(=O)c3cccc(Cl)c3)O[C@H]2CO)cc1` is -1.94% (inactive).
The figure for `COc1c(O)cc2oc(-c3ccc(O)c(O)c3)cc(=O)c2c1O` is 39.1% (active); for `COc1ccccc1C#Cc1cnc2c(c1)C(=O)N([C@@H](C)CO)C[C@H](C)[C@@H](CN(C)C(=O)CC1CC1)O2` it is -4.85% (inactive).
The figure for `O=S(=O)(c1ccccc1)N1[C@H](CO)[C@@H]2c3ccccc3NC[C@@H]21` is -2.35% (inactive); for `COc1ccc2c3c([nH]c2c1)[C@@H](CO)N(Cc1ccncc1)CC31CN(C(=O)CN(C)C)C1` it is -1.6% (inactive); for `Cc1cc(C)c(S(=O)(=O)NN=C2c3ccccc3[C@H]3Cc4csc[n+]4[C@@H]23)c(C)c1` it is 85.1% (active).
With `COc1ccc(NS(=O)(=O)c2cccc3nsnc23)cc1Cl`, the inhibition was -0.203% (inactive).
As to `N#CC1=C(N)Oc2n[nH]c(CSc3ccccc3)c2C12C(=O)Nc1ccccc12` (stereo not given), the inhibition is 7.38% (inactive).
The figure for `CC(Oc1ccc2c(-c3ccccc3)cc(=O)oc2c1)C(=O)NC(Cc1c[nH]c2ccccc12)C(=O)O` (stereo not given) is 5.42% (inactive); for `Cc1cccc(NC(=S)NCc2ccc3[nH]c4c(c3c2)CCCC4)c1` it is -0.948% (inactive); for `O=C(NNC(=O)c1cc(S(=O)(=O)N2CCCCC2)ccc1Cl)c1ccccc1O` it is 0.767% (inactive).
The figure for `O=C(OCC(=O)N1CCN(c2ccccc2)CC1)c1ccc([N+](=O)[O-])s1` is 22% (inactive); for `O=c1nc(N/N=C/c2ccco2)cn[nH]1` it is 55.7% (active); for `C[C@H](O)C#Cc1ccc([C@@H]2[C@H](CO)N3CCCCN(CC4CC4)C[C@@H]23)cc1` it is 4.05% (inactive).
The figure for `COc1ccc(NC(=O)Nc2ccc3c(c2)C(=O)N([C@@H](C)CO)C[C@@H](C)[C@@H](CN(C)S(=O)(=O)c2ccc(C)cc2)OCCCC[C@H](C)O3)cc1` is -2.65% (inactive).

Source of the values: PubChem BioAssay AID686996 (Broad Institute, 2013).
